Data on five compounds can be found in PubChem BioAssay (EPA / NIEHS).

Records with an inconclusive call do not appear. Active and inactive are the calls of the source. How the source made its calls, unless noted: active means hit-call score of the fitted dose curve at least 0.9, where 1 is the maximum; inactive means score below 0.9.

The target of test [1] is Paired box protein Pax-6 (Homo sapiens) (UniProt P26367). Put plainly: ATG_Pax6_CIS: Attagene CIS-FACTORIAL HepG2 Assay for human Paired Box 6 (PAX6) (AID 2282956). Conditions: HepG2 CIS-FACTORIAL PAX6 reporter transcription, RNA readout; actives raise or lower the signal. In short, it runs like this: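 Fluorescent RT-PCR products separated by capillary electrophoresis report PAX6-linked promoter mRNA in HepG2 cells 24 h post-dose. Curves fitted bidirectionally, DMSO as negative control.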

A short description of test [2]: ATG_PXRE_CIS: Attagene CIS-FACTORIAL HepG2 Assay for human Pregnane X Receptor Element (PXRE) (AID 2282957). Conditions: HepG2 Attagene CIS-FACTORIAL PXRE reporter, mRNA; actives raise or lower the signal. The method in brief:
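Endogenous transcription factor activity in HepG2 was gauged through induction of reporter mRNA driven by a cis-regulating promoter element, sampled 24 h post-treatment. Activity was fitted in both directions against DMSO negative control.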

The nature of test [3]: ATG_PPRE_CIS: Attagene CIS-FACTORIAL HepG2 Assay for human Peroxisome Proliferator-activated Response Element (PPRE) (AID 2282958). Conditions: HepG2 PPRE cis-element reporter, Attagene transcription factor profiling; actives raise or lower the signal. In short, it runs like this: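 HepG2 cells are transiently transfected with multiplexed cis-promoter reporter units to report endogenous PPAR activity. After 24 h dosing, reporter mRNA is read by RT-PCR and capillary electrophoresis. Fitting is bidirectional against DMSO.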

Test [4] can be described thus: ATG_RORE_CIS: Attagene CIS-FACTORIAL HepG2 Assay for human RAR-related Orphan Receptor Element (RORE) (AID 2282959). Conditions: HepG2 Attagene cis-factorial RORE reporter, mRNA; actives raise or lower the signal. The method in brief: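 HepG2 cells carrying transiently transfected cis-regulated reporter units; RORE-driven reporter mRNA quantified 24 h post-dosing by RT-PCR, 6-FAM primer extension, HpaI digestion and capillary electrophoresis. Bidirectional fit versus DMSO.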

Test [5] is described as follows: ATG_Sox_CIS: Attagene CIS-FACTORIAL HepG2 Assay for human SRY-box transcription factor (SOX) (AID 2282960). Conditions: HepG2 Attagene cis-factorial SOX reporter, mRNA; actives raise or lower the signal. In short, it runs like this: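 HepG2 cells transiently transfected with multiple cis-regulated reporter units, then dosed for 24 h. Reporter mRNA quantified by RT-PCR, fluorescent labelling, HpaI digestion and capillary electrophoresis; bidirectional fit versus DMSO.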

For test [6], the target named is Transcription factor Sp1 (Homo sapiens) (UniProt P08047). Put plainly: ATG_Sp1_CIS: Attagene CIS-FACTORIAL HepG2 Assay for human Specificity Protein 1 (Sp1) (AID 2282961). Conditions: HepG2 Sp1 cis-reporter transcription, actives raise or lower the signal. The method in brief: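 HepG2 cells transiently transfected with multiplexed cis-regulated reporter constructs, chemical exposure 24 h. Reporter mRNA quantified by RT-PCR with capillary electrophoresis; bidirectional fit relative to DMSO.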

The target in test [7] is Signal transducer and activator of transcription 3 (Homo sapiens) (UniProt P40763). Put plainly: ATG_STAT3_CIS: Attagene CIS-FACTORIAL HepG2 Assay for human Signal Transducer and Activator of Transcription 3 (STAT3) (AID 2282963). Conditions: HepG2, Attagene cis-factorial STAT3 reporter transcription; actives raise or lower the signal. The method in brief:
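HepG2, MRTU-transfected, 24 h dosing. RNA → RT → PCR → FAM label → HpaI → CE. Bidirectional fit vs DMSO.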

Test [8] in a line: ATG_TA_CIS: Attagene CIS-FACTORIAL HepG2 Assay for human TA Basal Promoter (AID 2282964). Conditions: HepG2 Attagene CIS-factorial TA basal promoter reporter; actives raise or lower the signal. The method in brief: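 Steps: transfect HepG2 with MRTUs; dose 24 h; isolate RNA, DNase-treat, reverse-transcribe; PCR and FAM-label reporter cDNA; digest with HpaI 2h at 37 C; run capillary electrophoresis. Activity fitted both directions against DMSO.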

A short description of test [9]: ATG_TCF_b_cat_CIS: Attagene CIS-FACTORIAL HepG2 Assay for human T-Cell-Factor with beta-catenin (TCF/b-cat) (AID 2282965). Conditions: HepG2 TCF/beta-catenin cis-reporter transcription, actives raise or lower the signal. The method in brief: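 In this cis-format system, transfected HepG2 cells report endogenous transcription factor activity. Readout after 24 h exposure is reporter transcript abundance from RT-PCR and capillary electrophoresis, analysed for gain or loss of signal versus DMSO.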

The nature of test [10]: ATG_TAL_CIS: Attagene CIS-FACTORIAL HepG2 Assay for human TAL Basal Promoter (AID 2282966).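 Further: background control endpoint measuring basal TAL promoter reporter mRNA not a specific factor.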 Conditions: HepG2 Attagene cis-factorial TAL promoter reporter; actives raise or lower the signal. In short, it runs like this: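 Endogenous transcription-factor activity is sensed in HepG2 cells through transfected cis-promoter reporter constructs. After 24 h dosing, reporter transcripts are quantified by RT-PCR and capillary electrophoresis. Gain or loss of signal is fitted relative to DMSO.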

Test [11] is described as follows: ATG_VDRE_CIS: Attagene CIS-FACTORIAL HepG2 Assay for human Vitamin D Receptor Element (VDRE) (AID 2282968). Conditions: HepG2 VDRE cis-reporter transcription, actives raise or lower the signal. The method in brief:
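Steps: transfect HepG2 with multiple reporter transcription units; dose chemicals 24 h; isolate RNA; RT-PCR; label with 6-FAM primer extension; HpaI digest; capillary electrophoresis. Curves fitted both directions against DMSO.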

Test [12] deals with Estrogen receptor (Homo sapiens) (UniProt P03372). Put plainly: ATG_ERa_TRANS: Attagene TRANS-FACTORIAL HepG2 Assay for human Estrogen Receptor alpha (ERa) (AID 2282970; active means hit-call score of the fitted dose curve at least 0.9, where 1 is the maximum). Conditions: HepG2 Attagene TRANS ERa GAL4 reporter, mRNA. In short, it runs like this: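 Transfected HepG2 cells carrying GAL4-UAS-driven reporter units were dosed for 24 hours. Total RNA was reverse-transcribed, reporter sequences PCR-amplified, FAM-labelled, HpaI-digested and resolved by capillary electrophoresis. Increases over DMSO control defined activity.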

Test [13] addresses Steroid hormone receptor ERR1 (Homo sapiens) (UniProt P11474). Put plainly: ATG_ERRa_TRANS: Attagene TRANS-FACTORIAL HepG2 Assay for human Estrogen-Related Receptor alpha (ERRa) (AID 2282971; active means hit-call score of the fitted dose curve at least 0.9, where 1 is the maximum). Conditions: HepG2 Attagene TRANS reporter, ERRa transactivation. The method in brief: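 HepG2 cells were transiently transfected with multiple GAL4-UAS reporter units, then dosed with compound for 24 h. Total RNA was reverse-transcribed, reporter cDNA PCR-amplified and fluorescently labelled, and fragments resolved by capillary electrophoresis; induction was compared with DMSO.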

The target in test [14] is X-box-binding protein 1 (Homo sapiens) (UniProt P17861). Put plainly: ATG_Xbp1_CIS: Attagene CIS-FACTORIAL HepG2 Assay for human X-box Binding Protein 1 (XBP1) (AID 2282972). Conditions: HepG2 XBP1 cis-element reporter, Attagene multiplex; actives raise or lower the signal. In short, it runs like this: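 Multiplexed cis-reporter readout in transfected HepG2 liver cells. Exposure lasted 24 hours. Activity in either direction was fitted against DMSO as negative control and baseline.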

Test [15] is described as follows: ATG_M_19_TRANS: Attagene TRANS-FACTORIAL HepG2 Assay for M19 Transcription Factor (Internal Marker) (AID 2282974; active means hit-call score of the fitted dose curve at least 0.9, where 1 is the maximum). Conditions: HepG2 Attagene TRANS-FACTORIAL M19 internal marker reporter. In short, it runs like this: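 HepG2 transiently transfected with GAL4-UAS multiplex reporter constructs, exposed 24 h; reporter RNA quantified by RT-PCR, 6-FAM labeling, HpaI digestion and capillary electrophoresis; internal background marker fitted upward versus DMSO.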

Test [16] in a line: ATG_GAL4_TRANS: Attagene TRANS-FACTORIAL HepG2 Assay for GAL4 (Internal Marker) (AID 2282976; active means hit-call score of the fitted dose curve at least 0.9, where 1 is the maximum). Conditions: HepG2 Attagene TRANS GAL4 internal marker reporter. In short, it runs like this:
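Fluorescence from capillary electrophoresis of labelled RT-PCR products quantifies reporter mRNA induction after 24 h dosing of HepG2 cells carrying transfected GAL4-UAS reporter transcription units. Vehicle DMSO serves as baseline.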

A short description of test [17]: ATG_SREBP_CIS: Attagene CIS-FACTORIAL HepG2 Assay for human Sterol Regulatory Element Binding (SREBP) (AID 2282962). Conditions: HepG2 Attagene cis-factorial SREBP reporter, mRNA; actives raise or lower the signal. The method in brief: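 Endogenous factor activity is measured in HepG2 through multiplexed reporter units under cis-element control. Following a 24 h incubation, reporter transcripts are reverse-transcribed, PCR-amplified and sized by capillary electrophoresis; activity is fitted in both directions relative to DMSO.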

Test [18] deals with Nuclear receptor subfamily 1 group I member 3 (Homo sapiens) (UniProt Q14994). Put plainly: ATG_CAR_TRANS: Attagene TRANS-FACTORIAL HepG2 Assay for human Constitutive Androstane Receptor (CAR) (AID 2282969; active means hit-call score of the fitted dose curve at least 0.9, where 1 is the maximum;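 further: activators raise reporter mRNA above DMSO so AC50 marks induction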). Conditions: HepG2 Attagene TRANS-FACTORIAL CAR reporter. In short, it runs like this:
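Steps: transient transfection of HepG2 with multiple GAL4-UAS reporter units; 24 h compound incubation; RNA isolation, RT-PCR, 6-FAM primer extension, HpaI digest; capillary electrophoresis. Gain-of-signal relative to DMSO negative control.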

Test [19] is described as follows: ATG_TGFb_CIS: Attagene CIS-FACTORIAL HepG2 Assay for human Transforming Growth Factor (TGF) (AID 2282967). Conditions: HepG2 Attagene CIS TGFb reporter, mRNA transcription; actives raise or lower the signal. In short, it runs like this:
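Cells were dosed for 24 hours, after which total RNA was reverse-transcribed and reporter sequences amplified, labeled and sized by capillary electrophoresis. Activity was fitted in both directions against DMSO.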

Estrogen receptor (Homo sapiens), sequence (P03372 whole entry, looked up, the tested form may be a part): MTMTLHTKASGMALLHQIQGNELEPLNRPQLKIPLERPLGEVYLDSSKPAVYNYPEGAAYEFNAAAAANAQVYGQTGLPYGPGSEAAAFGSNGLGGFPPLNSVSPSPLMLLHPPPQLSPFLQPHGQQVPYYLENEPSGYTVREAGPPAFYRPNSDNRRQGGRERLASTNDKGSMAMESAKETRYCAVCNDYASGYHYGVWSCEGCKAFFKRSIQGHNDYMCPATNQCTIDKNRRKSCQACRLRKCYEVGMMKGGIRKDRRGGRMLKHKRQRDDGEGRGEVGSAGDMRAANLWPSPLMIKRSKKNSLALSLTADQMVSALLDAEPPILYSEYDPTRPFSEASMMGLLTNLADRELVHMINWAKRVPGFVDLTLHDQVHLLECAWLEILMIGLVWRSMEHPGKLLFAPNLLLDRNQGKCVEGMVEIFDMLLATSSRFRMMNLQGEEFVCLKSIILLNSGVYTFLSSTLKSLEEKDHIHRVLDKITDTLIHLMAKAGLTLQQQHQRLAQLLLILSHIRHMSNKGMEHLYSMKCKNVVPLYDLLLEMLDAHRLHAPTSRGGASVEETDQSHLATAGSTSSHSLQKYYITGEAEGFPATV
Paired box protein Pax-6 (Homo sapiens), sequence (P26367 whole entry, looked up): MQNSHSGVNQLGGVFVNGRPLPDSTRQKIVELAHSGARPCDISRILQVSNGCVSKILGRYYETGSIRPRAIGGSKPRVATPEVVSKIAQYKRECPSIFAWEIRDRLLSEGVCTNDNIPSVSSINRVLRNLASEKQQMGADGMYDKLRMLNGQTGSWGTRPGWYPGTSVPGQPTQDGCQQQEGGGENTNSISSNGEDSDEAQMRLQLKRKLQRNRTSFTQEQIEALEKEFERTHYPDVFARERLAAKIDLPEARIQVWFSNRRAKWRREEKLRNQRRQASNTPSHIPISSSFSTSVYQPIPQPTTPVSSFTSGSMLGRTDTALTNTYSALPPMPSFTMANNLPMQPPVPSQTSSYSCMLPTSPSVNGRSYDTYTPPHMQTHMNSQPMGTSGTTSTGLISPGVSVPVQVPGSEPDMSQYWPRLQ
X-box-binding protein 1 (Homo sapiens), sequence (P17861 whole entry, looked up): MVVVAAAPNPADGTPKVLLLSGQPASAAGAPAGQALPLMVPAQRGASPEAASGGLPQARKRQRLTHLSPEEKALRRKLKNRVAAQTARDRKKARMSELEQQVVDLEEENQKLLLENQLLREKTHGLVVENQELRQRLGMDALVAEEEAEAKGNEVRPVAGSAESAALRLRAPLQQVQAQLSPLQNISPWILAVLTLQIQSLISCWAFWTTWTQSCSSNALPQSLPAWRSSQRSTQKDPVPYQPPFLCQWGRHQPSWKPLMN
Signal transducer and activator of transcription 3 (Homo sapiens), sequence (P40763 whole entry, looked up): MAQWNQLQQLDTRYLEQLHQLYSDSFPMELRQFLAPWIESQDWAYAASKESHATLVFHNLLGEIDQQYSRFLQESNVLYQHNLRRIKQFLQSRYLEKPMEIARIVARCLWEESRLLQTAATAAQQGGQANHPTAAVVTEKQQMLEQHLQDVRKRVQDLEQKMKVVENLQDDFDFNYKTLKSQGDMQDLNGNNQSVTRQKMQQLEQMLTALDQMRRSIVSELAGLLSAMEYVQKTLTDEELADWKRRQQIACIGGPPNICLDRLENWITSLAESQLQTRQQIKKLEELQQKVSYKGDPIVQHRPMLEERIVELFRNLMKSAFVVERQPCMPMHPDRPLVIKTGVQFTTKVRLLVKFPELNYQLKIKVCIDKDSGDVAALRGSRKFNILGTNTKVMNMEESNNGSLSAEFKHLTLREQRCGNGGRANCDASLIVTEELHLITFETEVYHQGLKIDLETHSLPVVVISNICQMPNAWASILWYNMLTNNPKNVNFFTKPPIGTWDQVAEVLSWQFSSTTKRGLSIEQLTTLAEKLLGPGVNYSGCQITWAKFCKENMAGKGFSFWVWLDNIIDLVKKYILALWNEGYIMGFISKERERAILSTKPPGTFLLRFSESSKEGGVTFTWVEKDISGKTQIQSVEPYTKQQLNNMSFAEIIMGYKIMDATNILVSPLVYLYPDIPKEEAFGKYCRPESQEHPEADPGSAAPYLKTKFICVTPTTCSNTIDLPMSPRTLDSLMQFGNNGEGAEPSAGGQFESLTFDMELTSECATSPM
Transcription factor Sp1 (Homo sapiens), sequence (P08047 whole entry, looked up): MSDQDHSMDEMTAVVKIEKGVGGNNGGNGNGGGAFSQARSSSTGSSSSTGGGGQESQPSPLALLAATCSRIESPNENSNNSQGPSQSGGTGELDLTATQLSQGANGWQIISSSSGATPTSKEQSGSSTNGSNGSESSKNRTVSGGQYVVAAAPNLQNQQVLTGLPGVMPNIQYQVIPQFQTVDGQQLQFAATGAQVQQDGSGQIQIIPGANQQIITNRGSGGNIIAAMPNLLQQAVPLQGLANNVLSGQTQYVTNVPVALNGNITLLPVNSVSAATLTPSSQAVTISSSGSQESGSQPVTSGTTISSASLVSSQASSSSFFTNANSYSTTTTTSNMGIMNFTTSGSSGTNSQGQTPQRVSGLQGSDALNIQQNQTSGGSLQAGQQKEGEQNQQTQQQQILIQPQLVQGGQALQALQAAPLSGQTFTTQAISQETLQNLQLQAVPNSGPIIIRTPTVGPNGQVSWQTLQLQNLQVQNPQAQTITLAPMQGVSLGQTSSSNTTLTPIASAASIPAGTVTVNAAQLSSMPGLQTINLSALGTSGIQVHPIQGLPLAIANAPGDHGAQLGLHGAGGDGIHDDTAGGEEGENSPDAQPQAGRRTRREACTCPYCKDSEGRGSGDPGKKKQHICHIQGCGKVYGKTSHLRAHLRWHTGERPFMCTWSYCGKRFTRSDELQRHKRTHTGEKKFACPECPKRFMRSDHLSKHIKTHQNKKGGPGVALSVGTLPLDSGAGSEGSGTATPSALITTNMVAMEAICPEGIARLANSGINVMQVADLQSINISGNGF
Nuclear receptor subfamily 1 group I member 3 (Homo sapiens), sequence (Q14994 whole entry, looked up, the tested form may be a part): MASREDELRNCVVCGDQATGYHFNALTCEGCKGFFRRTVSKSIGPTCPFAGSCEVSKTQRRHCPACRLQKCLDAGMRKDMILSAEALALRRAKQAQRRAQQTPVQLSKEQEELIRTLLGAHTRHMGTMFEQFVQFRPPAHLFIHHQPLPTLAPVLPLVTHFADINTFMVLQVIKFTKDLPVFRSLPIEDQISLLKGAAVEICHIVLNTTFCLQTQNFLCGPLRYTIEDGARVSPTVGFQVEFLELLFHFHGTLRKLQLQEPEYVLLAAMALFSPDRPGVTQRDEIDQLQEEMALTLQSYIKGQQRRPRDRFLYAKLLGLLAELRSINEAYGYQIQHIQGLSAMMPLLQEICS
Steroid hormone receptor ERR1 (Homo sapiens), sequence (P11474 whole entry, looked up, the tested form may be a part): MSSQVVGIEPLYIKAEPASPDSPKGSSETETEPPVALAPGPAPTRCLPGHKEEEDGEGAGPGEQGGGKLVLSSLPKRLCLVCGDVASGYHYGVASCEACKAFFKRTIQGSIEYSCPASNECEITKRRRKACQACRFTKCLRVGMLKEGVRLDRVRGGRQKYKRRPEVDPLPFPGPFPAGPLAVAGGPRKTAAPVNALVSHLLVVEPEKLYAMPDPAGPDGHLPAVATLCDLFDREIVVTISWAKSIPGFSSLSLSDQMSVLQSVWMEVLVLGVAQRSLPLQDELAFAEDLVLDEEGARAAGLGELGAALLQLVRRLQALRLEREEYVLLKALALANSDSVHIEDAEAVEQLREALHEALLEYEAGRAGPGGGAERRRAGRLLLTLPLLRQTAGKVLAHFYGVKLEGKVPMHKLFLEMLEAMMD

Regarding `CCC(C)(C)C1CCC(=O)CC1`, the outcome in test [1], in test [3], in [4], in test [5], in test [6] and in test [7] was inactive. Moreover, the outcome in test [8], in test [9], in test [10], in test [11], in [13] and in test [14] was inactive. The outcome in test [15] and in test [16] was inactive. In addition, the results for the AC50 in test [2] and in test [12] were 5.24 µM (active) and 28.2 µM (active), respectively.
`CCC(=O)OC(C)(C)C1CC=C(C)CC1` (centres undefined): the outcome in test [1], in [3], in [4], in test [5], in test [17] and in test [7] was inactive. Moreover, the compound was classed as inactive in test [8], in test [9], in [10], in test [18], in [14] and in test [15]. Moreover, the result in test [16] was inactive. In addition, the figures for the concentration at half-maximal activity (AC50) in test [2] and in [12] were 27.4 µM (active) and 78.3 µM (active), respectively.
`CC1=CC[C@@H](C(C)(C)O)CC1`: the compound was classed as inactive in test [1], in [2], in test [3], in test [5], in [17] and in test [7]. For the same compound, the outcome in test [8], in [9], in test [10], in test [11], in test [12] and in [14] was inactive.
Regarding `N=C1N=C(N)c2ccccc21`, the compound was called inactive in test [1], in [2], in [4], in [5], in test [6] and in test [17]. Further, the call in test [7], in [8], in [9], in [10], in test [19] and in test [11] was inactive. Further, the compound was called inactive in test [18], in [14] and in test [15]. Moreover, the half-maximal activity concentration (AC50) in test [12] was 100 µM (active).
For `O=S1(=O)CC(Cl)(Cl)C(Cl)(Cl)C1`, the AC50 in [1] is 5.97 µM (active); in test [11], 3.71 µM (active). Moreover, the call in test [2], in test [3], in test [4], in [5], in [7] and in test [8] was inactive. The result in test [9], in test [10], in [19], in [12], in test [13] and in [14] was inactive. Besides, the call in test [15] was inactive.

Broadly, the AC50 is the concentration at which the activity in the assay is half-maximal.
